In PubChem BioAssay (EPA / NIEHS):
Inconclusive results are not listed. Activity calls are given as the source filed them. How the source made its calls, unless noted: active means hit-call score of the fitted dose curve at least 0.9, where 1 is the maximum; inactive means score below 0.9.

Columns and labels:
[1] = TOX21_p53_BLA_p2_viability: Viability Assessment in the Tox21 HCT-116 p53 Agonism Beta-lactamase Assay, Phase 2 (AID 2283591; active means hit-call score of the fitted dose curve at least 0.9, where 1 is the maximum;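 further: actives lower the ATP signal meaning cytotoxicity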)
Summary of the method: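 HCT116 p53-bla cells, 4000/well, dosed after 5 h plating (217-fold dilution of DMSO stocks) and incubated 16 h at 37C. Viability taken as cellular ATP by CellTiter-Glo luminescence after 30 min RT; signal loss marks cytotoxicity.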

[2] = molecular target: Cellular tumor antigen p53 (Homo sapiens) (UniProt P04637); experiment: TOX21_p53_BLA_p2_ratio: Tox21 HCT-116 p53 Agonism Beta-lactamase Assay, Ratio, Phase 2 (AID 2283592; active means hit-call score of the fitted dose curve at least 0.9, where 1 is the maximum)
Summary of the method: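 Readout: blue/green (460/530 nm) FRET emission ratio after 2 h CCF4-AM loading at room temperature, excitation 405 nm. HCT116 p53 bla cells, 16 h compound exposure at 37C, 5% CO2; agonist direction fitted against DMSO baseline.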

[3] = TOX21_p53_BLA_p3_viability: Viability Assessment in the Tox21 HCT-116 p53 Agonism Beta-lactamase Assay, Phase 3 (AID 2283593; active means hit-call score of the fitted dose curve at least 0.9, where 1 is the maximum;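 further: cells exposed to compound for 16 h before reading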)
Summary of the method: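 HCT116 cells, 4000/well, dosed 5 h after plating by pin transfer (217-fold dilution from DMSO stock) and incubated 16 h at 37C, 5% CO2. Viability read as ATP luminescence with CellTiter-Glo after 30 min at room temperature.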

[4] = molecular target: Cellular tumor antigen p53 (Homo sapiens) (UniProt P04637); experiment: TOX21_p53_BLA_p3_ratio: Tox21 HCT-116 p53 Agonism Beta-lactamase Assay, Ratio, Phase 3 (AID 2283596; active means hit-call score of the fitted dose curve at least 0.9, where 1 is the maximum)
Summary of the method: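 Cells were seeded at 4000/well, rested 5 h at 37C, then dosed with DMSO compound solutions (217-fold dilution) for 16 h. CCF4-AM substrate was loaded for 2 h at room temperature, and the 460/530 nm emission ratio was fitted for gain of signal versus DMSO.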

[5] = TOX21_p53_BLA_p4_viability: Viability Assessment in the Tox21 HCT-116 p53 Agonism Beta-lactamase Assay, Phase 4 (AID 2283597; active means hit-call score of the fitted dose curve at least 0.9, where 1 is the maximum;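 further: hits lower the luminescence signal meaning cytotoxicity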)
Summary of the method: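 ATP content by CellTiter-Glo luminescence, 30 min RT, read after the beta-lactamase ratio step. Cells: HCT116, 4000/well, compound added after 5 h, exposure 16 h at 37C. Signal loss = reduced viability.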

[6] = molecular target: Cellular tumor antigen p53 (Homo sapiens) (UniProt P04637); experiment: TOX21_p53_BLA_p5_ratio: Tox21 HCT-116 p53 Agonism Beta-lactamase Assay, Ratio, Phase 5 (AID 2283599; active means hit-call score of the fitted dose curve at least 0.9, where 1 is the maximum)
Summary of the method: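 HCT-116 p53-bla cells (4000/well) plated 5 h, dosed with compound (217-fold DMSO dilution) for 16 h at 37 C; CCF4-AM substrate 2 h at room temperature. Activity is the 460/530 nm emission ratio (405 nm excitation), fitted in gain-of-signal direction versus DMSO.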

[7] = TOX21_p53_BLA_p5_viability: Viability Assessment in the Tox21 HCT-116 p53 Agonism Beta-lactamase Assay, Phase 5 (AID 2283600; active means hit-call score of the fitted dose curve at least 0.9, where 1 is the maximum)
Summary of the method: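 ATP luminescence (CellTiter-Glo, 30 min, RT) served as the viability read-out, with loss of signal indicating cytotoxicity. Compounds in DMSO were pinned at a 217-fold dilution onto 4000 cells/well and incubated 16 h, 37C.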

[8] = molecular target: Cellular tumor antigen p53 (Homo sapiens) (UniProt P04637); experiment: TOX21_p53_BLA_p4_ratio: Tox21 HCT-116 p53 Agonism Beta-lactamase Assay, Ratio, Phase 4 (AID 2283601; active means hit-call score of the fitted dose curve at least 0.9, where 1 is the maximum)
Summary of the method: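 HCT-116 p53 beta-lactamase reporter cells (4000/well) preincubated 5 h, then compound (217-fold dilution of DMSO stock) for 16 h at 37C. CCF4-AM substrate added 2 h at room temperature; 460/530 nm emission ratio fitted upward versus DMSO.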

[9] = CCTE_Shafer_MEA_dev_firing_rate_mean: CCTE's Neural Network Formation Assay for Mean Firing Rate, Shafer Lab (AID 2284031);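 further: curve fitted for loss of firing so AC50 reflects decreased mean firing rate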
Summary of the method: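 Read-out: spike count/recording length, averaged over active electrodes, then AUC across days 5, 7, 9, 12. Rat cortical cultures on MEA; continuous 12-day exposure, media and treatment renewed DIV 5, 9; DMSO baseline.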

[10] = CCTE_Shafer_MEA_dev_per_burst_spike_percent: CCTE's Neural Network Formation Assay for Percent of Spikes in a Burst, Shafer Lab (AID 2284032);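 further: fitted as a decrease in burst spike percentage below DMSO baseline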
Summary of the method: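 Value is trapezoidal AUC over recordings on days 5, 7, 9 and 12 of the well-mean fraction of spikes falling in single-electrode bursts; rat cortical cultures exposed continuously from plating, treatment renewed DIV 5 and 9, fitted downward against DMSO.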

[11] = CCTE_Shafer_MEA_dev_active_electrodes_number: CCTE's Neural Network Formation Assay for Number of Active Electrodes, Shafer Lab (AID 2284040; active means hit-call score of the fitted dose curve at least 0.9, where 1 is the maximum;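 further: potency for loss of active electrodes versus DMSO so lower counts are hits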)
Summary of the method: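 Developing rat cortical networks on MEAs, exposed DIV 0–12. Value is the AUC of active-electrode counts (≥5 spikes/min) from days 5, 7, 9, 12, relative to DMSO.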

[12] = CCTE_Shafer_MEA_dev_burst_rate: CCTE's Neural Network Formation Assay for Burst Rate, Shafer Lab (AID 2284042);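 further: potency for loss of burst rate below DMSO control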
Summary of the method: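 Cells plated, treated day 0; recorded DIV 5, 7, 9, 12; fed and re-treated DIV 5, 9. Endpoint: bursts per recording time, active-electrode well mean, trapezoidal AUC, fitted in decreasing direction against DMSO baseline.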

[13] = CCTE_Shafer_MEA_dev_bursting_electrodes_number: CCTE's Neural Network Formation Assay for Number of Bursting Electrodes, Shafer Lab (AID 2284043; active means hit-call score of the fitted dose curve at least 0.9, where 1 is the maximum;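 further: potency is for loss of bursting electrodes relative to DMSO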)
Summary of the method: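 Rat cortical primary neurons, 48-well MEA, 16 electrodes/well; dosing DIV 0–12, re-dosed with full media change DIV 5, 9. Recordings DIV 5/7/9/12, AxIS adaptive spike detector; bursting electrode = ≥1 burst/2 min. AUC across days; loss of signal vs DMSO.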

[14] = CCTE_Shafer_MEA_dev_per_burst_interspike_interval: CCTE's Neural Network Formation Assay for Burst Interspike Interval, Shafer Lab (AID 2284044);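 further: potency for a decrease of within-burst interspike interval below DMSO level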
Summary of the method: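 Readout is the average time between spikes inside single-electrode bursts, taken as a well mean across bursting electrodes. Cortical neurons from rat developed networks on MEA plates under continuous 12-day exposure; recordings on days 5, 7, 9 and 12 were integrated by trapezoidal AUC.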

[15] = CCTE_Shafer_MEA_dev_burst_duration_mean: CCTE's Neural Network Formation Assay for Mean Burst Duration, Shafer Lab (AID 2284045);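 further: curve fitted for loss meaning shorter burst duration than DMSO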
Summary of the method: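 Rat cortical cultures, 1.5 x 10^5 cells/well with laminin drop; continuous dosing days 0–12, media plus treatment refreshed DIV 5, 9. AxIS adaptive spike detection; mean single-electrode burst duration, AUC over four recordings, negative direction vs DMSO.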

[16] = CCTE_Shafer_MEA_dev_interburst_interval_mean: CCTE's Neural Network Formation Assay for Mean Interburst Interval, Shafer Lab (AID 2284046);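 further: well-mean interburst interval of bursting electrodes as AUC over four recording days; curve fitted for decrease in interburst interval relative to DMSO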
Summary of the method: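 Developing rat cortical networks on 48-well MEAs receive compound from the day of plating. Burst intervals from each active electrode are averaged per well, and AUC over the recording days is fitted in the negative direction against DMSO.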

[17] = CCTE_Shafer_MEA_dev_inter_network_spike_interval_mean: CCTE's Neural Network Formation Assay for Mean Inter-network Spike Interval, Shafer Lab (AID 2284047);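 further: potency for a decrease in mean inter-network spike interval below DMSO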
Summary of the method: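 Rat cortical cultures, 1.5 x 10^5 cells/well on 48-well MEA plates; continuous exposure days 0–12, medium and compound refreshed DIV 5, 9. Mean time between consecutive network-spike peaks; AUC across DIV 5/7/9/12; DMSO baseline, negative fitting direction.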

[18] = CCTE_Shafer_MEA_dev_network_spike_number: CCTE's Neural Network Formation Assay for Number of Network Spikes, Shafer Lab (AID 2284048);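 further: fit as a loss of signal meaning fewer network spikes than DMSO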
Summary of the method: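 Rat cortical primary cultures on 48-well MEA (16 electrodes/well); continuous exposure DIV 0–12, full medium and treatment exchange DIV 5, 9. Readout: network spike count, AxIS adaptive detection, recordings DIV 5/7/9/12 collapsed to AUC; loss-of-signal fit, DMSO baseline.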

[19] = CCTE_Shafer_MEA_dev_network_spike_peak: CCTE's Neural Network Formation Assay for Mean Number of Electrodes in Network Spike, Shafer Lab (AID 2284049);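 further: fitted for loss of signal meaning fewer electrodes in network spikes than DMSO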
Summary of the method: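 Network-spike peak electrode count from recordings on days 5, 7, 9 and 12 was combined as trapezoidal area under the curve. Rat cortical cultures were treated continuously from plating, with compound renewed at each feed (DIV 5, 9); fits versus DMSO.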

[20] = CCTE_Shafer_MEA_dev_spike_duration_mean: CCTE's Neural Network Formation Assay for Mean Spike Duration, Shafer Lab (AID 2284051);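 further: mean network spike duration pooled as area under curve over DIV 5 to 12 recordings; potency for a decrease in mean network spike duration versus DMSO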
Summary of the method: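 Readout is the average length of network spikes, clustered firing across electrodes, summed over DIV 5, 7, 9 and 12 as area under the curve. Neurons from rat cortex developed networks on MEA plates under continuous 12-day exposure.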

[21] = CCTE_Shafer_MEA_dev_network_spike_duration_std: CCTE's Neural Network Formation Assay for Standard Deviation of Network Spike Duration, Shafer Lab (AID 2284052);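 further: area under curve of spike duration SD across recording days 5 to 12; hits are decreases in network spike duration SD versus DMSO vehicle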
Summary of the method: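 Read-out is the trapezoidal area-under-the-curve across recordings made on days 5, 7, 9 and 12, fitted in the negative direction against DMSO baseline. Neurons were primary rat cortical cells treated from day 0, with treatment renewed at each feed.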

[22] = CCTE_Shafer_MEA_dev_per_network_spike_spike_number_mean: CCTE's Neural Network Formation Assay for Mean Number of Spikes in a Network Spike, Shafer Lab (AID 2284053);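 further: fitted as decrease in spikes per network spike relative to DMSO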
Summary of the method: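 Continuous twelve-day exposure of developing rat cortical networks grown over 16 microelectrodes per well; spontaneous firing is captured at four time points, and the per-network-spike spike number is integrated over development by trapezoidal AUC.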

Measured: AC50

Chain of Cellular tumor antigen p53 (Homo sapiens) (P04637 whole entry, looked up): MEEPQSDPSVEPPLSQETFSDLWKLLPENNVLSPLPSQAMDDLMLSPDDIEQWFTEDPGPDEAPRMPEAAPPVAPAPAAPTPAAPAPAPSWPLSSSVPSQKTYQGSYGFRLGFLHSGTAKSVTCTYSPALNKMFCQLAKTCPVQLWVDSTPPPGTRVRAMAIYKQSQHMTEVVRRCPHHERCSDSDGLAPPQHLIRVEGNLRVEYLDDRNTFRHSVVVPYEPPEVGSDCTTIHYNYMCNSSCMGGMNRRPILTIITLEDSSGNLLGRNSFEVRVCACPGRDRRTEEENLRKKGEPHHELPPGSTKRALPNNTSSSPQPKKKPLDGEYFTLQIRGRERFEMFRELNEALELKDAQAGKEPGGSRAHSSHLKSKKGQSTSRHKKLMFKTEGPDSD

CCC[CH2][Sn]([CH2]CCC)([CH2]CCC)[O][Sn]([CH2]CCC)([CH2]CCC)[CH2]CCC
active: [1] 0.708 µM | [3] 0.236 µM | [4] 0.348 µM | [5] 0.668 µM | [6] 2.03 µM | [7] 1.37 µM | [8] 2.22 µM | [9] 0.0245 µM | [10] 0.0342 µM | [11] 0.0429 µM | [12] 0.0291 µM | [13] 0.0378 µM | [14] 0.0768 µM | [15] 0.034 µM | [16] 0.0762 µM | [17] 0.0315 µM | [18] 0.0564 µM | [19] 0.0457 µM | [20] 0.0308 µM | [21] 0.0312 µM | [22] 0.029 µM
inactive: [2]
